Screen size: about 650,000 compounds; about 5,900 (0.91%) were called active. Cut-off read from the data, not from the text of the source: active = inhibition above about 50%; inactive = the rest. The sample as a whole holds a higher share of actives than the screen did.

Microphthalmia-associated transcription factor (Homo sapiens), sequence (O75030 whole entry, looked up): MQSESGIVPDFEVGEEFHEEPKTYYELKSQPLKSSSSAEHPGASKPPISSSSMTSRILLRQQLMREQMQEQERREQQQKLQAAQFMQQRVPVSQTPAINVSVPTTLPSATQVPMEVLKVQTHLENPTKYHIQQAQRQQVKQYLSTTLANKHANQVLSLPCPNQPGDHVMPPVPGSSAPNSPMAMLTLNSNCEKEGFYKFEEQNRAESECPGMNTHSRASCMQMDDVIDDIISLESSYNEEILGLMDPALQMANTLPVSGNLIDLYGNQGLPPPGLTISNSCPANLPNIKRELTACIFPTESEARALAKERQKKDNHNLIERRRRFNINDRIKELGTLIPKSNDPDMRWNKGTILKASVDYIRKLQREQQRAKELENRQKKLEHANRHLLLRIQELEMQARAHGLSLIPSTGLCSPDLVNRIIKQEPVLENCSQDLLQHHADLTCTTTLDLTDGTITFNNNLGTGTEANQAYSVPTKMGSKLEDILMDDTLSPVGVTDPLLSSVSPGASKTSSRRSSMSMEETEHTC

This test concerns the target Microphthalmia-associated transcription factor (Homo sapiens) (UniProt O75030). The test can be described thus: MITF inhibitors, primary screen, biochemical, AlphaScreen, human (AID 1259374).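 Note: 0% = vehicle wells with protein.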 To be noted: AlphaScreen MITF homodimerization, bead proximity signal; at 2.6 µM; active compounds read high.
For `Cc1ccccc1N1C(=O)NC(=O)/C(=C\c2cc(C)n(-c3ccccc3C(=O)O)c2C)C1=O`, the inhibition was 15.6% (inactive). For the compound `O=[N+]([O-])c1ccccc1CN1CCN(Cc2cccc(F)c2)CC1`, the inhibition is 51.4% (active). Then `COc1cccc(CN2CCN(Cc3ccccc3OC)CC2)c1`, with 7.82% (inactive); and `CN1CCN(Cc2ccc(F)cc2)CC1CCO` (stereo not drawn), with -5.75% (inactive). Then `Cc1cc(C=C2C(=O)NC(=S)NC2=O)c(C)n1-c1ccccc1C(F)(F)F`, with 8.02% (inactive). As for `CCC(CC)N1CCN(Cc2ccc(F)cc2)CC1`, the figure is 70.5% (active). As to `COc1ccccc1N1C(=O)NC(=O)/C(=C\c2ccc(Cl)cc2Cl)C1=O`, the inhibition was -0.45% (inactive). Consider `CSc1ccccc1NC(=O)CN(C)CC(=O)Nc1ccc(C#N)c(Cl)c1`, for which the inhibition was 82.2% (active).

Turning to `O=[N+]([O-])c1ccc(N2CCCCC2)c2cccnc12`, the inhibition was 27.4% (inactive). As for `c1cncc(CNCCc2c[nH]c3ccccc23)c1`, the figure is 84% (active); as for `FC1CC2C(Cl)C1NC2(C(F)(F)F)C(F)(F)F` (stereo not drawn), -5.25% (inactive); as for `CCCN1CCN(C(=O)Cc2nc(-c3ccc(OC)cc3)no2)CC1`, 1.81% (inactive). As for `COc1ccc(CN2CCN(C(C)C)CC2)cc1`, the figure is 57% (active). Then `O=[N+]([O-])c1ccc(O)c(CN2CCN(c3ccccc3)CC2)c1`, with 9.43% (inactive); and `O=C(CN1CCCC1)c1ccccc1Br`, with -5.43% (inactive). On to `COc1cc(CN2CCN(C)CC2)ccc1O`, for which the inhibition was 41.2% (inactive). Turning to `Cc1ccc(CN2CCN(C(=O)COc3cccc(C)c3)CC2)cc1`, the inhibition was 43.5% (inactive). As for `CS(=O)(=O)Nc1ccc(C#N)c(Cl)c1`, the figure is -2.59% (inactive); as for `OC(CNC1CN2CCC1CC2)COc1cccc2ccccc12` (stereo not drawn), 18.3% (inactive).

On to `COc1cc(CN2CCN(c3ccccc3)CC2)cc(OC)c1`, for which the inhibition is 5.15% (inactive). Then `CC1CCCC(C)N1C(=O)CN1C2CCC1CC(O)(c1ccccn1)C2` (stereo not drawn), with 54.9% (active); and `CCOC(=O)C1C2NC(=S)N(c3ccc(F)cc3)C1(C)Oc1c(OCC)cccc12` (stereo not drawn), with 55.5% (active).

As to `COc1ccc(CNCCc2c[nH]c3ccccc23)cc1OC`, the inhibition is 13.6% (inactive). For the compound `COc1ccccc1N1CCN(Cc2cccc(O)c2)CC1`, the inhibition is 24.7% (inactive). As for `COc1cccc(-n2c(/C=C/c3cccnc3)nc3ccccc3c2=O)c1`, the inhibition is -8.02% (inactive). Then `COc1ccccc1CN1CCN(C(=O)Cc2ccccc2)CC1`, with 57.1% (active); and `c1cc2c(cc1NC1=NCCCS1)OCCO2`, with 2.15% (inactive). Take `CCN1CCN(Cc2ccc(C(=O)OC)cc2)CC1`: the inhibition is -13.2% (inactive). As for `CCOC(=O)C1=C(N)Oc2cc(C)n(CC)c(=O)c2C12C(=O)N(CC(C)C)c1ccccc12` (stereo not drawn), the figure is 4.18% (inactive); as for `O=C1NC(=S)N(Cc2ccco2)C(=O)/C1=C\c1ccc(-c2ccc([N+](=O)[O-])cc2)o1`, 89.9% (active); as for `Cc1cccc(-n2c(CN3C(=O)c4ccccc4C3=O)nc3ccccc3c2=O)c1`, 8.78% (inactive). Then `CC(C)(CNc1ccc([N+](=O)[O-])c2cccnc12)CNS(=O)(=O)c1ccc(Cl)cc1`, with 0.37% (inactive); and `CC12CCC(=O)C=C1CC[C@@H]1[C@@H]2CCC2(C)[C@@H](O)CC[C@@H]12` (stereo partly drawn), with 3.34% (inactive); and `N#Cc1ccc(NC(=O)COc2cc(F)ccc2[N+](=O)[O-])cc1Cl`, with 10.7% (inactive).

As to `O=[N+]([O-])c1ccc(CNCCc2c[nH]c3ccccc23)cc1`, the inhibition is 25.3% (inactive).

Consider `CC(Cc1ccccc1)NC(=O)/C=C/c1ccco1` (stereo not drawn), for which the inhibition is 7.08% (inactive). `c1ccc(-c2ccnc3nc4ccccc4n23)cc1`: the inhibition is 7.67% (inactive). As for `O=C(COc1ccccc1)N1CCN(Cc2cccc(Oc3ccccc3)c2)CC1`, the figure is 32.3% (inactive); as for `Cc1ccccc1OCC(=O)N1CCN(CCNC(=O)c2ccc3c(c2)OCO3)CC1`, -3.05% (inactive); as for `O=C1NC(=S)NC(=O)C1=Cc1ccc(OCc2ccccc2)c(C(=O)O)c1`, 18.7% (inactive). For the compound `CN1CN/C(=N\[N+](=O)[O-])N(Cc2ccco2)C1`, the inhibition is -9.51% (inactive).

Regarding `COc1ccc(CN2CCN(Cc3ccccc3)CC2)cc1C`, the inhibition was 50.8% (active). Then `Cc1ccc(C(O)(C(=O)NNc2cc(Cl)ccc2Cl)c2ccc(C)cc2)cc1`, with 8.08% (inactive).

Consider `CCC(C)N1CCN(Cc2cccc(OC)c2)CC1` (stereo not drawn), for which the inhibition was 63.5% (active).

As for `Cn1c(SCCOC(N)=O)nnc1-c1ccc([N+](=O)[O-])cc1`, the inhibition was 5.78% (inactive).

For `Fc1ccc(N2CCN(Cc3ccccc3F)CC2)cc1`, the inhibition is 12.7% (inactive).

As to `COc1ccccc1CCNCc1ccc(C)cc1`, the inhibition is 24.2% (inactive). As for `CCOC(=O)C1C2NC(=S)NC1(C)Oc1c(OCC)cccc12` (stereo not drawn), the figure is -1.57% (inactive); as for `CCOC(=O)C1C2NC(=S)N(c3ccc(CC)cc3)C1(C)Oc1c(OC)cccc12` (stereo not drawn), 39.5% (inactive).

For the compound `COc1ccc(Cl)cc1C(=O)C1CCCN(Cc2ncc[nH]2)C1` (stereo not drawn), the inhibition was 7.6% (inactive). In the case of `CCC(=O)c1ccc(N2CCN(C)CC2)c(F)c1`, the inhibition is -2.65% (inactive). As for `CC(Cc1cccc(C(F)(F)F)c1)N1CCOCC1` (stereo not drawn), the figure is 12.7% (inactive). Then `CCOC(=O)C1=C(c2ccccc2)OC(N)=C(C#N)C12C(=O)Nc1ccc(Br)cc12` (stereo not drawn), with 2.49% (inactive).
